In PubChem BioAssay (NCI) one finds growth data, which are given here for 40 molecules.

About 83,000 compounds went through this panel and 20% of them were active in at least one assay; those are over-represented in the sample as a whole.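 Negative percent growth values reflect cell death: -40 means 40% of the cells present at the start died, and -100 means all died.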 Values without a mark were called inactive. Activity calls are given as the source filed them.

This assay concerns M14 melanoma. The assay is described as follows: NCI-60 one-dose screen, 48 h (100 = growth as untreated, 0 = no growth, -100 = all killed). The settings on record: 10 µM. The method, then: Growth inhibition of the M14 human tumor cell line is measured as a screen for anti-cancer activity. Cells are grown in 96 well plates and exposed to the test compound for 48 hours. Compounds are tested at a single concentration, which is 10^-5 M for most compounds. The reported endpoint is percent growth (GI% or GIPRCNT), where numbers from 0 - 100% represent growth inhibition, and numbers from -100% - 0 represent cell death. For example, a value of 40 represents 60% growth inhibition. A value of 0 means no net growth occurred over the course of the experiment. A value of -40 indicates 40% of cells at the beginning of the experiment died by the end of the experiment. A value of -100 means all cells are dead at the end of the experiment.
NCI-60 Human Tumor Cell Lines Screen was performed using the standard one-dose NCI protocol, which is described in more detail at https://dtp.cancer.gov/discovery_development/nci-60/default.htm.
Compounds with GIPRCNT values below 10 were considered active. Activity score was based on GIPRCNT using the following formula: […]
Score is 0 for GIPRCNT values of 100 or above, 50 for GIPRCNT values of 0, and 100 for GIPRCNT values of -100.
Regarding `O=S(=O)(O)CC(O)CN1CCN(CCO)CC1` (stereo not given), the growth is 105%.
Then `Cc1cc(N2CCC(N3CCCC3)CC2)nc(/N=C(\N)Nc2ccc(Cl)c(Cl)c2)n1`, with -85.9% (active); and `OC1CCCc2ccccc21` (stereo not given), with 113%; and `Cc1ccccc1N=C(c1ccccc1)C1C(=O)c2ccccc2C1=O`, with 78%.
`COc1cc(C2NC(=O)C(C#N)=C(Nc3cccc(C)c3)S2)ccc1O` (stereo not given): the growth was 101%.
As for `OCCN(CCO)C(=S)S`, the growth is 108%.
Then `Cc1c(O)cnc2nn(-c3ccccc3)c(=N)n12`, with 114%; and `Cc1cc2nc(CC(=O)c3ccccc3)c(=O)[nH]c2cc1C`, with 87.2%.
As for `COc1cc(/C=N\Nc2ccccc2)ccc1OC(=O)c1ccccc1`, the growth was 60.2%.
The result for `Nc1nc(N)c(N=Nc2ccc(C(=O)O)cc2)c(N)n1` reads 98.4%; that for `CNC(=S)NC(C)(C)C`, 98.8%; that for `CC1(C)Nc2cccc3c(N=Nc4ccc(N=Nc5ccccc5)c5ccccc45)ccc(c23)N1`, 91.6%.
The result for `Cc1cc(/C=C/c2ccc3cc(N(C)C)ccc3[n+]2C)c(C)n1-c1ccccc1` reads -71.3% (active).
The result for `N#Cc1ccc(NC(=O)Nc2cccc(C#N)c2)cc1` reads 98.1%; that for `O=C1C=CC(=O)N1c1ccc(I)cc1Cl`, 95.1%; that for `C=CC(O)CCC` (stereo not given), 106%.
In the case of `CNS(=O)(=O)c1ccc(Cl)c(Cl)c1`, the growth was 98.5%.
Then `COc1cccc(/C=N/NC(=S)NC2CC3CCC2C3)c1O` (stereo not given), with 55.7%; and `COc1cc(OC)c2ccc(=O)oc2c1`, with 115%.
With `O=C(O)CSCSCC(=O)O`, the growth was 108%.
Then `CC1(C)OC(=O)C(c2ccsc2)C(=O)O1`, with 106%.
The result for `S=C1CCCCCN1` reads 105%.
Then `COC(=O)c1ccc(C(C)C)cc1`, with 88.6%.
On to `Nc1ncnc2c1nc(N)n2C1OC(CO)C(O)C1O` (stereo not given), for which the growth was -85.6% (active).
Then `CCOC(=O)c1cc2cccc(OC)c2oc1=O`, with 99.4%; and `O=[N+]([O-])c1ccc(O)c(S(=O)(=O)O)c1`, with 109%; and `CC(C)NC(=O)OCc1c(COC(=O)NC(C)C)c(-c2ccc(Cl)c(Cl)c2)n2c1SCC2`, with 50.3%.
The result for `N#CCCc1ccc(O)cc1` reads 108%; that for `COC(=O)c1ccccc1Br`, 88.9%.
The result for `CCOC(=O)/C(=C/c1ccc(OC)cc1)N(CC)CC` reads 107%; that for `CC(=O)c1ccc(C)c(N)c1`, 92.5%; that for `CN1C(=O)CN2CCc3ccccc3C2c2cc(Cl)ccc21` (stereo not given), 97.2%.
Take `O=C(CCNNC(=O)c1ccncc1)NCc1ccccc1`: the growth is 103%.
Then `C/C(=N\O)C1(O)CCCCC1`, with 110%.
Then `COC(=O)Nc1nc2ccc(C(=O)c3cccs3)cc2[nH]1`, with 3.53% (active); and `N/N=C(/Cc1ccccc1)NNC(N)=S`, with 93.5%.
For the molecule `OCc1cccc2ccccc12`, the growth was 110%.
As to `CC1CC(O)CC(C)(C)C1` (stereo not given), the growth is 108%.
Regarding `O=C(Cc1nc2ccc([N+](=O)[O-])cc2nc1CC(=O)c1ccccc1)c1ccccc1`, the growth was 48.4%.
For `CCOC(=O)C(=O)C=P(c1ccccc1)(c1ccccc1)c1ccccc1`, the growth is 109%.
